In publication PMC9574860, “Chemical Toolkit for PARK7: Potent, Selective, and High-Throughput” (Journal of Medicinal Chemistry, 2022):
Hit rate of the full screen: of about 7,900 compounds, about 400 (5.1%) showed an effect of 50% or more. This is one part of a sample in which strong results are shown more often than they occur.

Target: Parkinson's disease protein 7 (PARK7/DJ1) (human, UniProt Q99497)
Experiment: primary screen, percent inhibition; read as competition with a fluorescent probe by fluorescence polarization; higher = more effect of the substance
Details: 100 µM
In short: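 Fluorescence-polarization probe displacement (JYQ-107, 20 nM final, 2 h) after 2 h preincubation of PARK7 (0.2 μM final) with each fragment at 100 μM final. Read-out ex/em 480/520 nm; remaining activity derived from FP signal loss relative to reference controls.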

Sequence of Parkinson's disease protein 7 (PARK7/DJ1) (Q99497 whole entry, looked up): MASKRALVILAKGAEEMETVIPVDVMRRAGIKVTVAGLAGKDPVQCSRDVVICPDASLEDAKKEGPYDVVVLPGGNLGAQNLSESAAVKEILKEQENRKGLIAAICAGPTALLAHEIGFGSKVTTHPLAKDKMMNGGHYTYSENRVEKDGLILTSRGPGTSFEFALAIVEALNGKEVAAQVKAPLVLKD

Row | Structure (SMILES) | Inhibition %
1 | COCc1ccc(SC(=O)N(C)C)cc1 | 7.64%
2 | CC(C)(C)OC(=O)N1CCCC(S(=O)(=O)F)C1 (stereo not shown) | 10.7%
3 | C=CC(=O)N1CC(OC)Cc2ccccc21 (stereo not shown) | 13.5%
4 | N#CN(CC(=O)N1CCNC1=O)c1ccccc1 | 3.42%
5 | CC1CC1C(=O)N1CCC(CS(=O)(=O)F)C1 (stereo not shown) | 96.8%
6 | O=C(CCl)NCc1ccc(-c2ccc(Cl)cc2)o1 | 18.1%
7 | CCN(C(=O)CCl)c1nc2ccccc2s1 | 24.6%
8 | Cc1cc(NC(=O)CCl)n(-c2ccccc2)n1 | 29.6%
9 | O=C(CS)Nc1ccc(F)cc1 | 5.25%
10 | O=C(O)CCN1C(=O)CSC1=O | 13%
11 | CCCN1CCN(c2oc(-c3ccco3)nc2C#N)CC1 | 9.64%
12 | COC(=O)c1sccc1NC(=O)CCl | 3.83%
13 | COc1ccc(CS(=O)(=O)F)cc1[N+](=O)[O-] | 18.4%
14 | Cn1nncc1C(=O)CCl | 82.2%
15 | CC1CN(C(=O)C=Cc2ccnn2C)CC(C)N1.Cl (stereo not shown) | 14.8%
16 | CC1(C)OB(c2ccc(N)nc2)OC1(C)C | 9.29%
17 | O=C(CCl)C1CCCN1C(=O)C(F)(F)F (stereo not shown) | 80.8%
18 | C=CC(=O)NCCN1C(=O)CNC1=O | 12.9%
19 | OB(O)c1ccc(OCC2CCCCO2)cc1 (stereo not shown) | 27.9%
20 | CCOC(=O)C1CCN(C(=O)CCl)CC1 | 19.7%
21 | OB(O)C1CCN(Cc2cc3c(cn2)OCCO3)C1 (stereo not shown) | 21.4%
22 | CC1CC1C(=O)N1CCC(CS(=O)(=O)F)CC1 (stereo not shown) | 25.9%
23 | Cc1cc(C(=O)CCl)c(F)cc1F | 5.96%
24 | CN1CCOC(CNS(=O)(=O)C=Cc2ccccc2)C1 (stereo not shown) | 6.48%
25 | Cc1c(NC(=O)CCl)cccc1[N+](=O)[O-] | 8.38%
26 | CC(CNc1nccnc1C#N)c1ccc(F)c(F)c1 (stereo not shown) | 22.4%

Row | Structure (SMILES) | Inhibition %
27 | COc1ccccc1CN(C)C(=O)CCl | 98.6%
28 | C#CC(=O)Nc1ccc(CC(=O)O)cc1 | 0.397%
29 | Cc1csc(CC(=O)NNC(=O)CCl)n1.Cl | 0.415%
30 | C=CC(=O)Nc1ccc(C)cn1 | 0.151%
31 | COc1nscc1B1OC(C)(C)C(C)(C)O1 | 20.8%
32 | CC(C)NC(=O)C(C#N)=Cc1ccccc1Cl | 6.2%
33 | Cc1cccc(NC2C=CS(=O)(=O)C2)c1 (stereo not shown) | 7.19%
34 | O=C(CCl)N1CCc2cc([N+](=O)[O-])ccc21 | 5.06%
35 | CN(C(=O)CCl)c1ccccc1 | 79.7%
36 | CCN(C(=O)Cn1cnc(C#N)n1)C1=CCCCC1 | 6.47%
37 | Cc1ccc(C(C)NC(=O)Cn2cnc(C#N)n2)cc1C (stereo not shown) | 3.5%
38 | C=CC(=O)NCCc1noc(-c2ccccn2)n1 | 11%
39 | C=CC(=O)N1CCCN(C(=O)c2cccc(F)c2)CC1 | 2.43%
40 | OB(O)C1=CCN(Cc2ccnn2-c2ccncc2)CC1 | 61.3%
41 | N#Cc1nc(-c2ccc(Cl)cc2Cl)oc1N | -2.51%
42 | COc1ccccc1-c1nnc(-c2ccc(S(=O)(=O)F)cc2)o1 | 9.83%
43 | NC(=O)CN(C1CCCC1)S(=O)(=O)C=Cc1ccccc1 | 7.09%
44 | N#CCc1ccc(NC(=O)CCl)cc1 | 88.8%
45 | CCCc1nnc(NS(=O)(=O)c2ccc(S(=O)(=O)F)cc2)o1 | 49.9%
46 | Cn1cc(C(=O)CCl)nn1 | 3.33%
47 | COc1cc2c(cc1NC(=O)CCl)oc1ccccc12 | 4.67%
48 | FC(F)(F)c1ccc(S)nn1 | 25.5%
49 | Cc1ccc(CNC(=O)n2ccnc2)cc1 | 104%
50 | C=CC(=O)N1CCCN(c2ccccn2)CC1 | 12.3%
51 | C=CC(=O)Nc1nc2c(s1)COCC2 | 6.4%
52 | C=CC(=O)N1CC(C)OC(C(F)(F)F)C1 (stereo not shown) | 14.7%

Row | Structure (SMILES) | Inhibition %
53 | C=CC(=O)Nc1cccc(C(F)F)c1 | 6.09%
54 | COc1ccc(C(=O)CCl)cc1 | 3.52%
55 | CCOc1ccc(CN(C)C(=O)CCl)cc1 | 67.6%
56 | O=c1ccc2cc(S(=O)(=O)OCC(F)(F)F)ccc2o1 | 6.17%
57 | Cc1ccc(S(=O)(=O)F)cc1C(=O)O | 87.9%
58 | CC(C)c1ccc(NC(=O)Cn2cnc(C#N)n2)cc1 | 22.6%
59 | CC1CN(C(=O)CN2CCSC2=O)C(C)CO1 (stereo not shown) | 4.59%
60 | O=C(O)C=CC(=O)Nc1ccc(F)cc1 | 7.34%
61 | Sc1ccc(-c2ccco2)nn1 | 57.3%
62 | O=C(CCl)N1CCCc2ccccc21 | 69.2%
63 | O=C(CCl)c1cc2c3c(c1)CC(=O)N3CCC2 | 21.1%
64 | O=C(CCl)Nc1ccc(I)cc1 | 93.2%
65 | CN(Cc1ccc2c(c1)OCCO2)C(=O)CCl | 91.9%
66 | N#CC(=Cc1ccc(O)c(O)c1)c1ccccn1 | 3.18%
67 | CC1CCc2ccccc2N1C(=O)CCl (stereo not shown) | 100%
68 | CN(Cc1ncnn1C)S(=O)(=O)C=Cc1ccccc1 | 3.12%
69 | COC(=O)c1ccc(Cl)cc1S(=O)(=O)F | 96.1%
70 | CC1=NOC(=O)C1CC(=O)O (stereo not shown) | 99%
71 | N#Cc1ccnc(Cl)n1 | 3.95%
72 | O=S(=O)(C=Cc1ccccc1)Nc1ccc(F)cn1 | 6.27%
73 | C=CCn1c(C)cc(C(=O)CCl)c1C | 58.7%
74 | O=C(O)CC1CC(=O)N1 (stereo not shown) | 65.7%
75 | Cc1ccc(C(=O)CCl)s1 | 28.1%
76 | O=C(Cn1nc(-c2ccccc2)oc1=O)N1CCSCC1 | 5.67%
77 | O=c1c2ccccc2ncn1CCS(=O)(=O)F | 14.1%
78 | C=CC(=O)N1CCOCC1c1c(C)nn(C)c1C (stereo not shown) | 12.6%

Row | Structure (SMILES) | Inhibition %
79 | CCCn1c(C)cc(C(=O)CCl)c1C | 56%
80 | CCN1CCN(c2oc(C3CC3)nc2C#N)CC1 | 1.62%
81 | CC(NC(=O)Cn1cnc(C#N)n1)c1ccc(F)cc1F (stereo not shown) | 1.26%
82 | CC(C)N(C)C(=O)CCc1ccc(S(=O)(=O)F)cc1 | 4.68%
83 | C=CC(=O)N1CCC(S(=O)(=O)NC(C)C)C1 (stereo not shown) | 7.14%
84 | O=C(C1CCOCC1)N1CCCCC1CCS(=O)(=O)F (stereo not shown) | 82.4%
85 | CN(CCOc1ccccc1F)C(=O)CCl | 94.1%
86 | Cc1sc(NC(=O)CCl)c(C#N)c1C | 9.37%
87 | O=S(=O)(F)CCSc1nnc2sc3ccccc3n12 | 7.67%
88 | C=CC(=O)N1CCC(c2ccnn2C)CC1 | 4.28%
89 | Cc1cccnc1S | 12.6%
90 | O=C(CCl)NC(=O)NCCc1cccs1 | 11.2%
91 | Cc1noc2ncc(S(=O)(=O)OCC(F)(F)F)cc12 | 18.2%
92 | CC(C)c1ccc(NC(=O)CCl)cc1 | 95.8%
93 | C=CC(=O)NCc1ccnc(C)n1 | 7.47%
94 | Cn1cc(C=CC(=O)N2CCc3ccccc32)cn1 | 3.76%
95 | CC1CC(n2cnc3c2c(=O)n(C)c(=O)n3C)C(=O)O1 (stereo not shown) | 8.16%
96 | COc1ccc(C(=O)CCl)c(OC)c1 | 41.1%
97 | ClCCc1cscn1 | 5.31%
98 | COCCCS(=O)(=O)N1CCC(Cl)CC1 | 7.37%
99 | COCc1cccnc1C#N | 2.34%
100 | O=C1COc2ccc(C(=O)CCl)cc2N1 | 8.16%
101 | CC(C)CN(C1CC1)S(=O)(=O)C=Cc1ccccc1 | 13.3%
102 | Cc1ccc(CNC(=O)CCl)s1 | 3.17%
103 | N#Cc1ccc(NS(=O)(=O)C=Cc2ccccc2)cc1 | 10.5%
104 | CCC(C)c1ccc(-c2csc(NC(=O)CCl)n2)cc1 (stereo not shown) | 8.03%

Row | Structure (SMILES) | Inhibition %
105 | C=CC(=O)N1CCC(Cc2ccncc2)C1 (stereo not shown) | 6.08%
106 | O=C(CCl)Nc1ccc(Cl)c(F)c1 | 36.8%
107 | Cc1csc(NC(=O)CS)n1 | 71.5%
108 | C=CC(=O)Nc1cccc(C(F)(F)F)c1 | 9.31%
109 | C=CC(=O)N1CCN(C(=O)CC(F)(F)F)CC1 | 12.4%
110 | CNC(=O)Oc1cccc(N)c1 | 20.5%
111 | CCN1CCN(c2oc(-c3ccco3)nc2C#N)CC1 | 9.73%
112 | Nc1cccnc1S | 101%
113 | O=C(CCl)Nc1cc2ccccc2cc1C(=O)O | 66.3%
114 | CC1(C)OB(c2cc(Cl)ccc2N)OC1(C)C | 13.4%
115 | CC1CC(Sc2cnccn2)C(=O)O1 (stereo not shown) | 48.8%
116 | O=C(CCl)Nc1ccccc1N1CCCC1=O | -0.367%
117 | N#Cc1nc(C2CC2)n[nH]1 | 2.55%
118 | O=C(CCl)NC(=O)Nc1ccc2c(c1)OCCO2 | 7.05%
119 | O=C(O)c1coc(C(=O)CCl)c1 | 96.1%
120 | N#CC(=Cc1ccccc1)C(=O)N1CCC(C(N)=O)CC1 | 9.67%
121 | O=C(CCl)N1CC=C(c2c[nH]c3ccccc23)CC1 | 51.5%
122 | C=CC(=O)NC1C2CCOC2C12CCCC2 (stereo not shown) | 5.2%
123 | CS(=O)(=O)NC1CCCN(C(=O)C=Cc2cccnc2)C1 (stereo not shown) | 5.3%
124 | Cc1cc(C=C(C#N)C(=O)N2CCC2)c(C)n1CC(C)C | -2.1%
125 | O=C(CCl)NCC1Cc2ccccc2O1 (stereo not shown) | 26.5%
126 | Cc1ccccc1OCC1CO1 (stereo not shown) | 13.4%
127 | Cn1cccc1C(=O)CCl | 8.03%
128 | O=C(c1cccs1)N1CCCC(CS(=O)(=O)F)C1 (stereo not shown) | 90.1%
129 | C=CC(=O)NCCc1cncnc1 | 10.1%
130 | O=C(CCl)N1CCN(c2ccc([N+](=O)[O-])cc2)CC1 | 7.53%
